This passage reports Potency results from PubChem BioAssay (Tox21).

Structures are written as SMILES. Values without a mark were called inactive. Results filed as inconclusive are left out. Active and inactive are the calls of the source. Unless noted, calls come from the whole dose curve.

Experiment [1] is described as follows: Nuclear factor erythroid 2-related factor 2/antioxidant responsive element (Nrf2/ARE) small molecule agonists: luciferase reporter gene qHTS assay in human keratinocytes (AID 1919969; note: nearly all actives have a fitted effect of over 35% in size; note: potency is the fitted concentration of half-maximal effect). (In a reporter assay the amount or activity of a reporter protein is the signal.)
The target of experiment [2] is Gonadotropin-releasing hormone receptor (Homo sapiens) (UniProt P30968). Nature of the experiment: Human gonadotropin-releasing hormone receptor (GnRHR) small molecule agonists, calcium flux assay in GnRHR-HEK293 cells (AID 1920063). Note: nearly all actives have a fitted effect of over 35% in size. Note: potency is the fitted concentration of half-maximal effect. In outline: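 Agonist activity was measured as intracellular calcium flux in HEK293 cells engineered to stably express human GnRHR. After dye loading for 1 hour at 37 C, compounds in DMSO were added and fluorescence was followed for 3 minutes.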
Chain of Gonadotropin-releasing hormone receptor (Homo sapiens) (P30968 whole entry, looked up): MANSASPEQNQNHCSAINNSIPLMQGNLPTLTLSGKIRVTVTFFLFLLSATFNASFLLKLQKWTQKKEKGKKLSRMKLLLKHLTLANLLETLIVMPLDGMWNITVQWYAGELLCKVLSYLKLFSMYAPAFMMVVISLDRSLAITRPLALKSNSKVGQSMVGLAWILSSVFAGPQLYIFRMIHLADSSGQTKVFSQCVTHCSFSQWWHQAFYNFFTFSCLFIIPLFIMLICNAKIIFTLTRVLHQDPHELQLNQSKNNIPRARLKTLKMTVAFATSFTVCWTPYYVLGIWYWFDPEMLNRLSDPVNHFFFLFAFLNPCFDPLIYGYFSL
For orientation: Calcium assays in cells follow changes in intracellular calcium, usually with a dye or a luminescent sensor.

Experiment [3] concerns the target KiSS-1 receptor (Homo sapiens) (UniProt Q969F8). Nature of the experiment: Human kisspeptin (KISS1R) small molecule agonists, calcium flux assay in KISS1R-HEK293 cells (AID 1920064; active = well fitted activation curve with a large enough effect in the repeat runs). The gist of the method: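 Agonist activity is monitored as intracellular calcium rise in engineered HEK293 cells carrying human KISS1R. Cells are dye-loaded for 1 h at 37 C before compound addition, and fluorescence is recorded for 3 min.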

A short description of experiment [4]: G protein-coupled receptor (GPCR) small molecule agonists, calcium flux assay: HEK293 wild type cell line counter screen (AID 1920065). In outline:
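Seed cells, incubate 18 h (37 C, 5% CO2); add calcium dye, 1 h at 37 C; pin-transfer compounds, ATP control or DMSO; read fluorescence 480/540 nm each second for 3 min.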

Experiment [5] can be described thus: p53 small molecule agonists, cell-based qHTS assay with human liver microsomes (AID 1963577). The gist of the method: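 p53RE-bla cells, 4,000/well, compound added after 5 h, with human liver microsomes 0.5 mg/mL and NADPH 0.5 mg/mL final; 16 h at 37 C, then LiveBLAzer 2 h RT, fluorescence.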
On the technique in general: Quantitative high-throughput screening tests each substance at several concentrations.

Experiment [6] can be described thus: p53 small molecule agonists, cell-based qHTS assay with rat liver microsomes (AID 1963578). In outline:
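p53RE-bla cells, 4,000/well, pre-incubated 5 h, then given compounds plus rat liver microsomes (0.5 mg/mL final) and NADPH (0.5 mg/mL final). Incubation 16 h at 37 C; beta-lactamase reporter read by LiveBLAzer fluorescence after 2 h at room temperature.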

Experiment [7] is described as follows: p53 small molecule agonists, cell-based qHTS assay with human liver microsomes: qHTS cell viability counter screen (AID 1963579). Note: nearly all actives have a fitted effect of over 45% in size. In outline: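 p53RE-bla cells, 4,000/well, dosed 5 hours after plating, with human liver microsomes (0.5 mg/mL final) plus NADPH (0.5 mg/mL final), 16 hours at 37 C. Viability read as CellTiter-Glo luminescence after 30 min at room temperature.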

The nature of experiment [8]: p53 small molecule agonists, cell-based qHTS assay with rat liver microsomes: qHTS cell viability counter screen (AID 1963580). Note: nearly all actives have a fitted effect of over 45% in size. The gist of the method: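 Cytotoxicity counter screen: intracellular ATP measured by CellTiter-Glo luminescence in the same wells as the beta-lactamase reporter read, on HCT-116 p53RE-bla cells exposed 16 h at 37 C to compounds with rat liver microsomes and NADPH, each 0.5 mg/mL final.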

Experiment [9] in a line: p53 small molecule agonists, cell-based qHTS assay: qHTS cell viability counter screen (AID 1963581). Note: nearly all actives have a fitted effect of over 45% in size. In outline: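 Viability was counter-screened in parallel with the p53 agonist reporter by measuring intracellular ATP luminescence in the same HCT-116 p53RE-bla wells after 16 h compound treatment at 37 C.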
Experiment [10] in a line: p53 small molecule agonists, cell-based qHTS assay (AID 1963582; active = well fitted activation curve with a large enough effect in the signal ratio in the repeat runs, not every such curve was filed as active; the % refers to the signal ratio). In outline:
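Cells carrying a p53-responsive bla reporter are treated with test compounds for 16 h at 37 C; beta-lactamase activity is then detected with LiveBLAzer B/G FRET substrate after 2 h at room temperature.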

For experiment [11], the target named is 5-hydroxytryptamine receptor 2A (Homo sapiens) (UniProt P28223). Nature of the experiment: 5-hydroxytryptamine receptor 2A (HTR2A) small molecule antagonists, cell-based qHTS assay (AID 1963586). Note: nearly all actives have a fitted effect of over 45% in size. In outline: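 CHO cells stably expressing human HTR2A were plated for 18 h at 37 C, then loaded with calcium dye for 1 h. Compounds were preincubated 5 min at room temperature before DOI (4 nM solution) was added. Kinetic fluorescence was read for 3 min.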
Chain of 5-hydroxytryptamine receptor 2A (Homo sapiens) (P28223 whole entry, looked up): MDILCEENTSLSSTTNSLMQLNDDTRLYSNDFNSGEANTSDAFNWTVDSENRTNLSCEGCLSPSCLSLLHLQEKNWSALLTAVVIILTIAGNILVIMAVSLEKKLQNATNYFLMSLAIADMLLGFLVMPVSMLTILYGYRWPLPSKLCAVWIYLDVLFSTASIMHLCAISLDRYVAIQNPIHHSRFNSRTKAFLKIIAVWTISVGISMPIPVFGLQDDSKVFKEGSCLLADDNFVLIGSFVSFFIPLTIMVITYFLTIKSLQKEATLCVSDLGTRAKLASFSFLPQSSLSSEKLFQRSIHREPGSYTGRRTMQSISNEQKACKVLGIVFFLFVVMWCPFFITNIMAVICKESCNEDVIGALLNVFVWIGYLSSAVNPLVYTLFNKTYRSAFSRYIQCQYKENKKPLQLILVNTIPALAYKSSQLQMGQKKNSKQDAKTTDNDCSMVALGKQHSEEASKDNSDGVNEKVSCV

Experiment [12] shares this target. Nature of the experiment: 5-hydroxytryptamine receptor 2A (HTR2A) small molecule agonists, cell-based qHTS assay (AID 1963587). Note: nearly all actives have a fitted effect of over 30% in size. Note: potency is the fitted concentration of half-maximal effect. The gist of the method: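 CHO cells stably expressing human HTR2A, plated 18 h, loaded with calcium dye 1 h at 37 C. Agonist mode: compounds added and intracellular calcium fluorescence recorded kinetically for 2 min at 1 sec intervals.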

The target in experiment [13] is Muscarinic acetylcholine receptor M1 (Homo sapiens) (UniProt P11229). Put plainly: Cholinergic receptor muscarinic 1 (CHRM1) small molecule antagonists, cell-based qHTS assay (AID 1963588). Note: nearly all actives have a fitted effect of over 40% in size. In outline: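 Compounds were tested at 15 concentrations in three independent runs. Dye-loaded CHRM1-CHO cells were exposed 5 min at room temperature before stimulation by acetylcholine added at 50nM. Intracellular calcium was read kinetically on FDSS for 3 min.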
Chain of Muscarinic acetylcholine receptor M1 (Homo sapiens) (P11229 whole entry, looked up): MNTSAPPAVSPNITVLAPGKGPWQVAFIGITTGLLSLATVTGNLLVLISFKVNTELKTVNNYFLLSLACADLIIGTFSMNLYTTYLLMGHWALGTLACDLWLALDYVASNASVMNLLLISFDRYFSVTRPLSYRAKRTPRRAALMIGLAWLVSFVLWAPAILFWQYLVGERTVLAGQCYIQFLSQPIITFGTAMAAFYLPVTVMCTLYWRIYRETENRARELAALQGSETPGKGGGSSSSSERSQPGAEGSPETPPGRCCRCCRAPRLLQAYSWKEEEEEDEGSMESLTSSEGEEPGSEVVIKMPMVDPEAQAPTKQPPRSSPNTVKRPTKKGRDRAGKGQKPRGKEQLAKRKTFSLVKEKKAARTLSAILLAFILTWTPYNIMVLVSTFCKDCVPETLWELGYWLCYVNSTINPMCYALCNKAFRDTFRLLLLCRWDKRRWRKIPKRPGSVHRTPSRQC

Experiment [14] has the same target. Nature of the experiment: Cholinergic receptor muscarinic 1 (CHRM1) small molecule agonists, cell-based qHTS assay (AID 1963589). Note: nearly all actives have a fitted effect of over 35% in size. In outline:
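Cells were plated and incubated 18 h at 37 C/5% CO2, loaded with calcium dye for 1 h at 37 C, then treated with compounds in DMSO. Fluorescence was recorded kinetically at 1 sec intervals.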

Experiment [15] can be described thus: cAMP Responsive Elements (CRE) small molecule agonists, cell-based qHTS assay (AID 1963590). The gist of the method:
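Cells carrying a CRE-driven beta-lactamase reporter (HEK 293T) are seeded, incubated overnight (18 h), and treated with test compounds for 3 h at 37 C; reporter activity is then detected with a FRET substrate after 2 h at room temperature.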

The target in experiment [16] is Beta-2 adrenergic receptor (Homo sapiens) (UniProt P07550). Put plainly: Adrenergic beta2 receptor (ADRB2) small molecule antagonists, cell-based qHTS assay (AID 1963592). Note: series mostly up to about 92 µM; nearly all actives have a fitted effect of over 50% in size. The gist of the method: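 Assay format: CHO-ADRB2 cells, 18-20hr seeding at 37C/5% CO2, then compound plus 1nM isoproterenol agonist mix for 0.5hr RT. Homogeneous time-resolved fluorescence cAMP detection after 1hr, expressed as 665/615 nm ratio.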
Chain of Beta-2 adrenergic receptor (Homo sapiens) (P07550 whole entry, looked up): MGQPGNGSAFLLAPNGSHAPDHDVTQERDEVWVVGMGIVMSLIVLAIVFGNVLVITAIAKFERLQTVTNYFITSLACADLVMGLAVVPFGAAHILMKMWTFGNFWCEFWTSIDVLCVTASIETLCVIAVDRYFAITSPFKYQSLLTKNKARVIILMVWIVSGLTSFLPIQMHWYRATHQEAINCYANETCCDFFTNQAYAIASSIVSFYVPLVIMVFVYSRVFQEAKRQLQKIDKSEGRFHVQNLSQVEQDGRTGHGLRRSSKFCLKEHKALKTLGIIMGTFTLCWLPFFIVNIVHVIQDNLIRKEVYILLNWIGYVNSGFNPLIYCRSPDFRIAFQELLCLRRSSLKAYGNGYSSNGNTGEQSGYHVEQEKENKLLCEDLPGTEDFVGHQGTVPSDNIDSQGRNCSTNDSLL

For experiment [17], the target named is D(2) dopamine receptor (Homo sapiens) (UniProt P14416). Nature of the experiment: Dopamine D2 receptor (DRD2) small molecule agonists, cell-based qHTS assay (AID 1963594). Note: nearly all actives have a fitted effect of over 35% in size. The gist of the method: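 HEK293 cells stably expressing human DRD2, pre-treated with PDE inhibitor Ro20-1724 (0.1 mM final) and compound 10 min at room temperature, then stimulated with NKH477 (200nM […]) for 30 min. cAMP read by HTRF (665/620 nm).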
Chain of D(2) dopamine receptor (Homo sapiens) (P14416 whole entry, looked up): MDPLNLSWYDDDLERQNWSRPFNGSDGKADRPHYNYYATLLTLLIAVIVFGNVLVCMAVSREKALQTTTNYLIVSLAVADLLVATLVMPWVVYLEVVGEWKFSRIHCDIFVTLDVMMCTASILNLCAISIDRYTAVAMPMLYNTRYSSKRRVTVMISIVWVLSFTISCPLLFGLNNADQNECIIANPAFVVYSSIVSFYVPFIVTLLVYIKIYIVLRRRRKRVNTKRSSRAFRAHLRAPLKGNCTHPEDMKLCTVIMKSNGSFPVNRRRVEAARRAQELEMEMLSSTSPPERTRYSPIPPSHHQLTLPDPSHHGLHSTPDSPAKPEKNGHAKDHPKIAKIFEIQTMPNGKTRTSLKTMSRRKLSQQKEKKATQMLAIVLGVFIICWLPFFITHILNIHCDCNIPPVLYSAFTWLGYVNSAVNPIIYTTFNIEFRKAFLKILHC

The target is the same in experiment [18]. Nature of the experiment: Dopamine D2 receptor (DRD2) small molecule antagonists, cell-based qHTS assay (AID 1963595; active = well fitted inhibition curve with a large enough effect in the signal ratio in the repeat runs, with a control signal flat; the % refers to the signal ratio). The gist of the method: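 HEK293 cells stably expressing DRD2, preincubated with 0.1 mM Ro20-1724 and compounds 10 min, were stimulated with 200 nM NKH477 plus 12 nM quinpirole for 30 min at room temperature; cAMP measured by HTRF (665/620 nm).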

A short description of experiment [19]: cAMP Responsive Elements (CRE) small molecule antagonists, cell-based qHTS assay (AID 1963591; active = well fitted inhibition curve with a large enough effect in the signal ratio in the repeat runs, not every such curve was filed as active; the % refers to the signal ratio). The gist of the method: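 Cells (CRE-bla HEK 293T, DMEM with 10% dialyzed FBS and 25 mM HEPES) are seeded and incubated 18 h. Compounds are added with NKH477 agonist at 0.25 uM final for 3 h, then FRET substrate for 2 h.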
Experiment [20] deals with Beta-2 adrenergic receptor (Homo sapiens) (UniProt P07550). Nature of the experiment: Adrenergic beta2 receptor (ADRB2) small molecule agonists, cell-based qHTS assay (AID 1963593).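 Note: CHO cells stably overexpressing human ADRB2.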 The gist of the method: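 CHO cells stably over-expressing ADRB2 were plated overnight at 37C, then dosed with compounds plus a stimulation mix containing 100uM IBMX and 25uM Ro-20-1724 for 0.5hr at room temperature. cAMP was measured by HTRF competition, 1hr.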

Chain of KiSS-1 receptor (Homo sapiens) (Q969F8 whole entry, looked up): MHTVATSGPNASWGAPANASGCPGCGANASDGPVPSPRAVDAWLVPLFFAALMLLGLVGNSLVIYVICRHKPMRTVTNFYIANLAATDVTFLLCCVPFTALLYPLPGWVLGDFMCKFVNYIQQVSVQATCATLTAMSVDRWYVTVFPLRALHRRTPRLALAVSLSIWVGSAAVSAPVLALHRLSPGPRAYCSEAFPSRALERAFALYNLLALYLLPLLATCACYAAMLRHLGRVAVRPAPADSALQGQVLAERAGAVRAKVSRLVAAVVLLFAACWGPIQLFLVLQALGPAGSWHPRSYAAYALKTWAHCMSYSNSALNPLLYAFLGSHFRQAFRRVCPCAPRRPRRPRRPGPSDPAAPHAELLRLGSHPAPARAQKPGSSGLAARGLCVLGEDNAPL

Turning to `C=Cc1ccc(S(=O)(=O)O)cc1`, the Potency entry in experiment [1], in [2], in experiment [3], in experiment [4], in [5] and in experiment [6] was “inactive” in each case. Besides, the Potency result in experiment [7], in experiment [8], in experiment [9], in experiment [10], in experiment [11] and in [12] was “inactive” throughout. Further, the Potency result in [13], in [14], in experiment [15], in experiment [16] and in experiment [17] was “inactive” in each case.

Take `CCCCN(CCCC)CC(O)c1cc(Cl)cc2c1-c1ccc(Cl)cc1/C2=C/c1ccc(Cl)cc1` (stereo not drawn): the Potency result in experiment [1], in experiment [2], in experiment [3], in experiment [4], in experiment [5] and in experiment [6] was “inactive” in each case. The Potency entry in experiment [7], in experiment [8], in experiment [9], in [10], in experiment [11] and in experiment [12] was “inactive” in each case. Besides, the Potency entry in experiment [13], in experiment [14], in [17] and in experiment [18] was “inactive” in each case.

`O=[N+]([O-])C1(Br)COCOC1`: the Potency in [1] was 24.3 µM (active); in [2] it was 38.9 µM (active). Besides, the Potency entry in experiment [3], in [4], in [5], in [6], in experiment [7] and in [8] was “inactive” each time. For the same molecule, the Potency result in experiment [9], in [10], in [11], in [13], in experiment [14] and in experiment [15] was “inactive” each time. Besides, the Potency entry in [19], in experiment [16], in [20], in [17] and in [18] was “inactive” in each case.

As for `C1=CC2C3C=CC(C3)C2C1` (stereo not drawn), the Potency entry in experiment [4], in experiment [6], in [10], in [13], in experiment [15] and in experiment [19] was “inactive” each time. For the same molecule, the Potency result in [16] is “inactive”. The Potency in experiment [12] was 54 µM (active).

For the molecule `CCc1cc(C(C)(C)C)c(O)c(C(C)(C)C)c1`, the Potency in [1] is 34.7 µM (active). In addition, the Potency entry in experiment [2], in [3], in [4], in [5], in experiment [6] and in [7] was “inactive” throughout. The Potency entry in experiment [8], in experiment [9], in experiment [10], in [11], in [13] and in [14] was “inactive” each time. Also, the Potency entry in experiment [15], in [19], in [16], in [20], in experiment [17] and in [18] was “inactive” throughout.

In the case of `CC1=NN(c2ccc(S(=O)(=O)O)cc2)C(=O)C1N=Nc1ccccc1` (stereo not drawn), the Potency result in [1], in experiment [2], in experiment [3], in [4], in experiment [5] and in [6] was “inactive” each time. Besides, the Potency result in experiment [7], in experiment [8], in experiment [9], in [10], in [11] and in experiment [12] was “inactive” throughout. Besides, the Potency result in experiment [13], in [14], in experiment [15], in [19], in [16] and in [17] was “inactive” in each case. Further, the Potency result in [18] is “inactive”.

For `CC1=NN(c2cc(S(=O)(=O)O)ccc2Cl)C(=O)C1N=Nc1ccccc1` (stereo not drawn), the Potency result in experiment [1], in experiment [2], in [3], in experiment [4], in experiment [5] and in experiment [6] was “inactive” each time. In addition, the Potency entry in experiment [7], in experiment [8], in experiment [9], in experiment [10], in experiment [11] and in experiment [12] was “inactive” each time. Besides, the Potency entry in experiment [13], in experiment [14], in experiment [15], in [19], in experiment [16] and in [20] was “inactive” each time. In addition, the Potency result in experiment [17] and in experiment [18] was “inactive” each time.
